FMDV inh = High Throughput Screening for Foot and Mouth Disease Virus Antivirals; FMDV antiviral cell-based qHTS; Potency, µM (highest dose often 57.9 µM), for the others: at the top dose activity change, negative = inhibition, hits mostly inhibitors; 1.2% of 410,000 active; calls by dose curve; tested in HEK293T cells; note: read-out not given here; potency is the fitted concentration of half-maximal effect; % is set by controls: 0 for no effect and ±100 for the full control effect; nearly all actives have a fitted effect of over 45% in size
SARS PLP yeast = qHTS of Yeast-based Assay for SARS-CoV PLP; S. cerevisiae expressing SARS-CoV PLpro, growth rescue; Potency, µM (series often up to 32.9 µM), for the others: top-dose activity, positive = growth rescue, usual class: activators; 0.19% of 330,000 active; AID 485353, 2010; calls by dose curve; note: potency is the fitted concentration of half-maximal effect; 0% is about no effect; nearly all actives have a fitted effect of over 55% in size
HCV inhibitor = qHTS Assay for Inhibitors of Hepatitis C Virus (HCV). Huh7.5.1 HCVcc-Cre infection, luciferase reporter, 44 h. Potency, µM (top dose mostly 41.8 µM), for inactives: at the highest dose activity change, negative = inhibition, hits mostly inhibitors. 3.4% of 340,000 active. AID 651820, 2012; active = well fitted inhibition curve with a large enough effect; inconclusive = small, poorly fitted or top-dose-only effect, or another doubt; inactive = no such curve, though single readings can be large or run the other way; note: potency is the fitted concentration of half-maximal effect; % is set by controls: 0 for no effect and ±100 for the full control effect
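1,000 cells/well; 4 h culture; + compound; + HCVcc-Cre (~0.5 moi); 44 h; luciferase substrate, RT 15 min; read 15 sec.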
LASV entry inh = qHTS for Inhibitors of binding or entry into cells for Lassa Virus | 1.2% of 300,000 active | Lassa virus pseudotype entry inhibition, cell reporter | Potency, µM (highest dose often 37.9 µM), without a hit: top-dose activity change, negative = inhibition, actives largely listed as inhibitors; calls by dose curve; tested in HEK293 cells; note: potency is the fitted concentration of half-maximal effect; % is set by controls: 0 for no effect and ±100 for the full control effect; nearly all actives have a fitted effect of over 50% in size
MARV entry inh = qHTS for inhibitors of binding or entry into cells for Marburg Virus | Marburg virus pseudotyped entry inhibition, cell reporter | Potency, µM (titrated, usually from 37.8 µM), for inactives: at the highest dose activity change, negative = inhibition, usual class: inhibitors | 1.8% of 300,000 active; calls by dose curve; tested in HEK293 cells; note: potency is the fitted concentration of half-maximal effect; % is set by controls: 0 for no effect and ±100 for the full control effect
HCMV inh = qHTS Assay for inhibitors of the human cytomegalovirus (HCMV). HFF cells, HCMV-luciferase reporter, 72 h; stronger effect = lower value. activity change, negative = inhibition, % at 57.5 µM. 4.5% of 410,000 active; in the data active = activity change below about -60%; inconclusive = no clear call, values can overlap the other calls; inactive = above about -39%; note: % is set by controls: 0 for no effect and ±100 for the full control effect
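Inhibition of viral replication was scored as loss of reporter luminescence in HFFs infected with HCMV-luciferase (MOI 1 PFU/cell) for 72 h; compounds tested at 2 doses, normalized to buffer and Salinomycin controls.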
An asterisk follows results filed as active; ! = not confirmed by another sample; [ ] = another dose, or the depositor's remark. Rows were chosen to be rich in hits. Some 8% of all compounds tested hit in one or more screens of this group.

CCOc1ccc(-n2c(-c3cccs3)nc3ccccc3c2=O)cc1 was read as FMDV inh inconclusive, SARS PLP yeast 0%, HCV inhibitor inconclusive, LASV entry inh -6%[46.1 µM], MARV entry inh inconclusive and HCMV inh -66*.
Cc1sc2ncn(CC(=O)N3CCN(c4ccc(F)cc4)CC3)c(=O)c2c1S(=O)(=O)N1CCCCC1 was read as FMDV inh -14%, LASV entry inh 23%[46.1 µM], MARV entry inh -28%[46.1 µM] and HCMV inh -8.
`Cc1cc(F)ccc1NC(=O)c1csc2c1CCC(C)C2` (stereo unspecified) gave FMDV inh 52%, MARV entry inh inconclusive and HCMV inh 33.
Screening CCS(=O)(=O)Nc1ccc(C2=NN(C(=O)c3ccco3)C(c3ccc(C)cc3)C2)cc1 (stereo unspecified) returned FMDV inh inconclusive, SARS PLP yeast 23%, HCV inhibitor inconclusive, LASV entry inh 16µM*, MARV entry inh inconclusive and HCMV inh -3.
`CCCc1oc2ccc(NS(=O)(=O)c3ccc(OCC)cc3)cc2c1C(=O)OCC` gave FMDV inh 33%, LASV entry inh inconclusive, MARV entry inh -23%[46.1 µM] and HCMV inh -65*.
`CNC(=O)c1cnc(-c2ccccc2)nc1-c1ccccc1` gave FMDV inh 1%, SARS PLP yeast 1%, HCV inhibitor 16%, LASV entry inh 15%, MARV entry inh -8% and HCMV inh -31.
For COc1ccc(NS(=O)(=O)c2ccc3nc(COc4cccc5ccccc45)[nH]c3c2)cc1 the results were FMDV inh -20%, SARS PLP yeast -11%, HCV inhibitor inconclusive, LASV entry inh inconclusive, MARV entry inh 15µM* and HCMV inh -79*.
Screening O=C(O)c1cc(NCc2cc(O)ccc2O)ccc1O returned FMDV inh -6%.
COc1ccc(CNC(=O)c2cnn(-c3ccc(OC)cc3)c2C2CCN(C(=O)OC(C)(C)C)CC2)cc1 was read as FMDV inh 4%, LASV entry inh inconclusive and HCMV inh 0.
CN(C)C=NC(=O)c1cc(C(=O)c2ccc(C(C)(C)C)cc2)c[nH]1 was read as FMDV inh 8%, SARS PLP yeast -2%, HCV inhibitor -5%, LASV entry inh 3.2µM*, MARV entry inh inconclusive and HCMV inh 114.
Screening CCN1C(=O)C(CC(=O)Nc2ccc(OC)cc2)N(CCCN2CCN(c3ccc(OC)cc3)CC2)C1=S (stereo unspecified) returned FMDV inh -20%, SARS PLP yeast 4%, HCV inhibitor 11µM*, LASV entry inh inconclusive, MARV entry inh inconclusive and HCMV inh -7.
Cc1ccc2c(c1)N(S(=O)(=O)c1cc(-c3onc(C)c3C)ccc1C)CCO2 was read as FMDV inh inconclusive, SARS PLP yeast -6%, HCV inhibitor 5µM*, LASV entry inh inconclusive, MARV entry inh 14%[46.1 µM] and HCMV inh -67*!.
`O=C(COc1ccc(Cl)cc1)Nc1nc(-c2ccc(S(=O)(=O)N3CCOCC3)cc2)cs1` gave FMDV inh inconclusive, SARS PLP yeast 3%, HCV inhibitor 11µM*, LASV entry inh inconclusive, MARV entry inh inconclusive and HCMV inh -10.
For COc1ccccc1C(=O)N(Cc1nc(-c2cccc(C)c2)no1)C(C)C the results were FMDV inh -25%, LASV entry inh inconclusive, MARV entry inh inconclusive and HCMV inh -12.
For O=C(c1ccccc1)C(CN1CCCCC1)c1ccccc1 (stereo unspecified) the results were FMDV inh 28µM*, HCV inhibitor inconclusive, LASV entry inh inconclusive, MARV entry inh inconclusive and HCMV inh -68*.
For O=C(CCNC(=O)c1ccco1)Nc1ccc(OC(F)F)cc1 the results were FMDV inh 6%, SARS PLP yeast 8%, HCV inhibitor 7%, LASV entry inh 26%[46.1 µM], MARV entry inh inconclusive and HCMV inh -12.
For Cc1ccc(OCC(=O)Nc2ccc3nc(SCC(=O)N4CCOCC4)sc3c2)cc1C the results were FMDV inh inconclusive, LASV entry inh 6%[46.1 µM], MARV entry inh -21%[46.1 µM] and HCMV inh 31.
`COc1ccc(C(=O)N[C@H](C(=O)Nc2nc3ccccc3[nH]2)C(C)C)cc1` gave FMDV inh 14%, SARS PLP yeast 0%, HCV inhibitor 7.1µM*, LASV entry inh inconclusive, MARV entry inh inconclusive and HCMV inh -86*.
For COc1ccc(CCNc2ncnc3onc(C)c23)c(OC)c1 the results were FMDV inh 13µM*, LASV entry inh -11%[46.1 µM] and HCMV inh inconclusive.
